# About 8,800 targets were measured; listed, in parts, are those with a hit and a random draw of the rest. About 0.5% of all pairs of compound and target were hits.
# Compound: CNC(=O)C1=CC=CC=C1NC2=NC(=NC=C2Cl)NC3=C(C=C(C=C3)N4CCOCC4)OC
# Test: log2 fold change, soluble protein after heating vs DMSO (PISA); higher = thermal stabilisation; K562 lysate, 10 uM; active = over 0.2 and 3.5 SD of the protein, either way, in both replicates (recomputed)
# Summary of the method: (§1)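 A 30 min treatment with 10 μM compound was applied to crude K562 extract at 1 mg/mL protein in PBS pH 7.4 with 1 mM MgCl2. Heating for 3 min spanned 48°C-58°C, after which aliquots were pooled, adjusted to 0.5% NP-40 at 4°C and spun at 21,000xg for 90 min. TMTpro 16plex LC-MS/MS of the supernatant, with channel sums equalised, gave values recorded as log-two fold change in thermal stability against solvent controls, from duplicates.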
# Chain of UniProt Q9H8M5 (Q9H8M5 whole entry, looked up): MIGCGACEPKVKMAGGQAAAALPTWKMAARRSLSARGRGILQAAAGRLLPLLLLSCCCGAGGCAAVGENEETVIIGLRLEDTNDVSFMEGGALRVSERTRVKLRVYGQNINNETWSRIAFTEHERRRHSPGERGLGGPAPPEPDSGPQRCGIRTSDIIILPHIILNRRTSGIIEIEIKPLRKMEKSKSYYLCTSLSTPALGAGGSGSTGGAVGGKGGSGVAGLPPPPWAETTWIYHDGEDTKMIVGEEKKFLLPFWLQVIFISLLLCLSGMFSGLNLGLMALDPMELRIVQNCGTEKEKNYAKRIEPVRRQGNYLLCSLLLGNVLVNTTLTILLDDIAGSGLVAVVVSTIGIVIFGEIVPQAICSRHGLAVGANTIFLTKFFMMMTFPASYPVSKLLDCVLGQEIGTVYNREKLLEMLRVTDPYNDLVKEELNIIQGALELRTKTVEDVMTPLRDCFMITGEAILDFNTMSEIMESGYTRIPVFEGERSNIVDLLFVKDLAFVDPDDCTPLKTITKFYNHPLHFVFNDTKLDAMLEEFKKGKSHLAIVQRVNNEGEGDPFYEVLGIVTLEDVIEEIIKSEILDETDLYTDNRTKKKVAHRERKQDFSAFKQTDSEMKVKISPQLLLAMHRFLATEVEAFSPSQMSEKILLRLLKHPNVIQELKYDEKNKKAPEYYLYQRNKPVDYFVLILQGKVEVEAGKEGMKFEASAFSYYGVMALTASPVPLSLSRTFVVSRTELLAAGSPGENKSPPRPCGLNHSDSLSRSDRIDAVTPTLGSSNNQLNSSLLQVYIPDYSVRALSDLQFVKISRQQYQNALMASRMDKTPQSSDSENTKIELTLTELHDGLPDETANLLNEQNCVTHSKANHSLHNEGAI
# Chain of UniProt P00374 (P00374 whole entry, looked up): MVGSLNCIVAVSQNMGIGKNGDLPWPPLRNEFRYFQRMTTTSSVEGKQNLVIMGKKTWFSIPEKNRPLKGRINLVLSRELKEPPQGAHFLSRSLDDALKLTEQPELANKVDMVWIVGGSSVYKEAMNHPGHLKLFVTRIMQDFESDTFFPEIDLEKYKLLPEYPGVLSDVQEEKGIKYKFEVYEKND
# Chain of UniProt Q9H2P9 (Q9H2P9 whole entry, looked up): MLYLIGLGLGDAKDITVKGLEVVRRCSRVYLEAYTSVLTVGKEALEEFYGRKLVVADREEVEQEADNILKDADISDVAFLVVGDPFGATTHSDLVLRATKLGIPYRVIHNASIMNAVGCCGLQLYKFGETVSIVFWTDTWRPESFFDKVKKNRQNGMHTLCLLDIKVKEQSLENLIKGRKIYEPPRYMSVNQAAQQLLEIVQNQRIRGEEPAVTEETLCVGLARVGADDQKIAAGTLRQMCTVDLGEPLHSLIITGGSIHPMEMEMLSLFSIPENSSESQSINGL
# Chain of UniProt Q6P3S1 (Q6P3S1 whole entry, looked up): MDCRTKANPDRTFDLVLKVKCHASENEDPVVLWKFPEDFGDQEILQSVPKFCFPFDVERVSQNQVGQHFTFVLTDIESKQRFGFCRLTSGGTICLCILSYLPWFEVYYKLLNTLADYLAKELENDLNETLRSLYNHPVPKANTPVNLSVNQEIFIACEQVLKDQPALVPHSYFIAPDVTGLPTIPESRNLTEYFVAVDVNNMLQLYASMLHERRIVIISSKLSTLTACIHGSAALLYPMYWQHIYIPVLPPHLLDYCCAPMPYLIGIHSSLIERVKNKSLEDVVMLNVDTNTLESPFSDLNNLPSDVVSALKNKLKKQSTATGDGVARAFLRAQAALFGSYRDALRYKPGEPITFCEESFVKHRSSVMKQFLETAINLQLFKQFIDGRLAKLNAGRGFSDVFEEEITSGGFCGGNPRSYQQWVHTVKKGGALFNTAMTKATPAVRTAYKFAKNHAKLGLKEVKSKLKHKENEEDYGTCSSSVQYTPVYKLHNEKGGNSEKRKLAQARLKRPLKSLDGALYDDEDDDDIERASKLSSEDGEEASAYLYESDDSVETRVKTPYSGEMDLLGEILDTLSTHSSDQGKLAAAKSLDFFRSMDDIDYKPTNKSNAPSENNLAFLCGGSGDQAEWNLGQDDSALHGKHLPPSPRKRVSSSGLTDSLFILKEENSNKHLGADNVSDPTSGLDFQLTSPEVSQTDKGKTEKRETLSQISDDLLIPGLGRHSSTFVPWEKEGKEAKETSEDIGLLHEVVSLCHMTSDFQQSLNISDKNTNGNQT
# Chain of UniProt Q96DG6 (Q96DG6 whole entry, looked up): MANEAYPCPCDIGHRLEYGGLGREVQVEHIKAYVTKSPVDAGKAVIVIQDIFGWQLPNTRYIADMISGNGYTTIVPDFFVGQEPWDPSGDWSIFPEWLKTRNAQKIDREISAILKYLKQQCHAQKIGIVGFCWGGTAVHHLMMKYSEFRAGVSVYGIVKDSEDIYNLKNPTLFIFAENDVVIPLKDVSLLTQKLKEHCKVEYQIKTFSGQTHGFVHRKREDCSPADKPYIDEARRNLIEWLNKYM
# Chain of UniProt P51530 (P51530 whole entry, looked up): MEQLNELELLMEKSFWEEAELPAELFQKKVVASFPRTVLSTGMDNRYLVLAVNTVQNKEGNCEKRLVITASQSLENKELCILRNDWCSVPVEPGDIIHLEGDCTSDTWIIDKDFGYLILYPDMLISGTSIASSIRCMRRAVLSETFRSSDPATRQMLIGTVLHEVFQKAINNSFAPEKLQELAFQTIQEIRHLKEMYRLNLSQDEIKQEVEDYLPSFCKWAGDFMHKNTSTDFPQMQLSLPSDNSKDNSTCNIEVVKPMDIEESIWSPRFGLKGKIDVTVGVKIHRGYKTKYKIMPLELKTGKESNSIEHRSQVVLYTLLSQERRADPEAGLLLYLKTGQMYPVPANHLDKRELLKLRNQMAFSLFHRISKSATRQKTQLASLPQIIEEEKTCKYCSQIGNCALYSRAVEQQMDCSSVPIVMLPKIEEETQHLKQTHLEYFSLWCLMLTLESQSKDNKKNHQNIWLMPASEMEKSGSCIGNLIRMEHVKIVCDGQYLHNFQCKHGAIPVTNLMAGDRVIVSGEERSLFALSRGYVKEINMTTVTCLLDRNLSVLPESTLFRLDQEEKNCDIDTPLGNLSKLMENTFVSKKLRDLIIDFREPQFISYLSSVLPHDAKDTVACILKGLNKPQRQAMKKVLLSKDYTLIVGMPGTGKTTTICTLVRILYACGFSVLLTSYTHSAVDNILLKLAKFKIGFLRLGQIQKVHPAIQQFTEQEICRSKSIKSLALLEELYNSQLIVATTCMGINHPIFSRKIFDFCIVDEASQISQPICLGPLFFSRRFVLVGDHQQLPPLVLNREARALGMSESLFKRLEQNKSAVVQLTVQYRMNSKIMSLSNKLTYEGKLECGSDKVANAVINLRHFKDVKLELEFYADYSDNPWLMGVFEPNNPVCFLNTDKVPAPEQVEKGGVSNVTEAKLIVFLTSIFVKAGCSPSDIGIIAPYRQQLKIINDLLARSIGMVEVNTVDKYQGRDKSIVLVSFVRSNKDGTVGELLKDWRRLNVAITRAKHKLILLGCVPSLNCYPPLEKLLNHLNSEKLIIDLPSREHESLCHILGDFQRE
# Chain of UniProt O95628 (O95628 whole entry, looked up): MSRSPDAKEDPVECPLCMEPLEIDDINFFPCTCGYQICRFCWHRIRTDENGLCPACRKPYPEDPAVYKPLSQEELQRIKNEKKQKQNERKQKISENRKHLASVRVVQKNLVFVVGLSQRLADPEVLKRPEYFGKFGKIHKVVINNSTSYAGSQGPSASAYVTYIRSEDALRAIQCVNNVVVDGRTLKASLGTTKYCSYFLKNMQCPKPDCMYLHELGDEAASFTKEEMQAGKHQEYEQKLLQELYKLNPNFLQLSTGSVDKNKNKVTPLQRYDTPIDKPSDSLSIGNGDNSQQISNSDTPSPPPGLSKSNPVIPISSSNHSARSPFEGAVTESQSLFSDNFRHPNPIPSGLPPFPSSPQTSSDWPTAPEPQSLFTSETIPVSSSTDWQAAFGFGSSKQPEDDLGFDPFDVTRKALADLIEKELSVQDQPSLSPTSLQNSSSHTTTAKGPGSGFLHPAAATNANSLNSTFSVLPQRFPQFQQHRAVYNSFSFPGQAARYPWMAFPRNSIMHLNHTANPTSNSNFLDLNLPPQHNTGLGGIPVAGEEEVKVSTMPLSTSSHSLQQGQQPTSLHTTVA
# Chain of UniProt Q8TDD1 (Q8TDD1 whole entry, looked up): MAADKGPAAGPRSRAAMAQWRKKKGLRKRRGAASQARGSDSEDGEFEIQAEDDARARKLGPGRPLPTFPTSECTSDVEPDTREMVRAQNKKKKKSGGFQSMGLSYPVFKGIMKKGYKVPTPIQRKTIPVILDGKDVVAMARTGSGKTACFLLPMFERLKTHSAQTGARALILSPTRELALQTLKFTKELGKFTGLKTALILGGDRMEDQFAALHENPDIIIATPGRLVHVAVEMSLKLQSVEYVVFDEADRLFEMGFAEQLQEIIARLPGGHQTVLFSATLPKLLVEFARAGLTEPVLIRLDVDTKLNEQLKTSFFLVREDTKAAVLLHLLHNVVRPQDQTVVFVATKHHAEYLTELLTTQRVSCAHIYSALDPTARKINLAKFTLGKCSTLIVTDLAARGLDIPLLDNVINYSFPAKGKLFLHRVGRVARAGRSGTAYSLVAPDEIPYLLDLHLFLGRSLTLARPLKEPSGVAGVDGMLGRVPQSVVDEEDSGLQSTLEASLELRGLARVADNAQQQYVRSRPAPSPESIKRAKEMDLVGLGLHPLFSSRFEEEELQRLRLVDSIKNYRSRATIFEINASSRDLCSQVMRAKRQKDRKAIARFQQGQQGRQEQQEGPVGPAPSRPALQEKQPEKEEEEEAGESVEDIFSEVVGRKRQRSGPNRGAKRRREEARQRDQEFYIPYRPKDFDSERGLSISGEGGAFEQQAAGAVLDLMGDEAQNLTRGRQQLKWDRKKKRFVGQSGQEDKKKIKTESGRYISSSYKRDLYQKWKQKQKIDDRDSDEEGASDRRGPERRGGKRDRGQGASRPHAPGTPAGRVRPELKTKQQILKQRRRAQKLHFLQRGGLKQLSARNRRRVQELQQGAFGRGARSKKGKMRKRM
# Chain of UniProt P24311 (P24311 whole entry, looked up): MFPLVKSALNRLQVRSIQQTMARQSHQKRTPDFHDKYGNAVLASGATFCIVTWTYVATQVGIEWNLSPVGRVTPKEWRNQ
row,Target,log2 fold change
1,CUX1 isoform 3 (UniProt P39880),0.055 (inactive)
2,"CLUH, A0A494C0R8",-0.015 (inactive)
3,CUX1 isoform 2 (UniProt Q13948),0.033 (inactive)
4,DENND4A isoform 2 (UniProt Q7Z401),-0.024 (inactive)
5,DNM2 (UniProt P50570),0.024 (inactive)
6,DAZAP1 (UniProt Q96EP5),-0.026 (inactive)
7,DIAPH1 (UniProt H9KV28),0.036 (inactive)
8,DNAAF5 (UniProt Q86Y56),-0.011 (inactive)
9,DDAH1 (UniProt O94760),0.037 (inactive)
10,CNOT4 isoform 9 (UniProt O95628),-0.087 (inactive)
11,CLPB isoform 2 (UniProt Q9H078),0.031 (inactive)
12,DNAH5 (UniProt Q8TE73),-0.032 (inactive)
13,DPH5 isoform 5 (UniProt Q9H2P9),0.119 (inactive)
14,DAPK1 isoform 3 (UniProt P53355),0.322 (inactive)
15,COX7B (UniProt P24311),0.112 (inactive)
16,CIP2A (UniProt Q8TCG1),-0.015 (inactive)
17,DNA2 (UniProt P51530),-0.009 (inactive)
18,COG2 (UniProt Q14746),-0.009 (inactive)

row,Target,log2 fold change
1,DCP1A (UniProt Q9NPI6),0.003 (inactive)
2,CSNK1E (UniProt P49674),0.129 (inactive)
3,DMAC2L (UniProt Q99766),-0.056 (inactive)
4,DENND1B (UniProt Q6P3S1),-0.105 (inactive)
5,COG6 (UniProt Q9Y2V7),0.059 (inactive)
6,CORO7 (UniProt P57737),-0.092 (inactive)
7,DHFR (UniProt P00374),-0.001 (inactive)
8,CHMP4A isoform 2 (UniProt Q9BY43),-0.01 (inactive)
9,DDX39A (UniProt O00148),-0.006 (inactive)
10,DCTN1 isoform 4 (UniProt Q14203),0.212 (inactive)
11,CMBL (UniProt Q96DG6),-0.012 (inactive)
12,DBF4 (UniProt Q9UBU7),-0.025 (inactive)
13,DHRS11 (UniProt Q6UWP2),0.055 (inactive)
14,DDX54 isoform 2 (UniProt Q8TDD1),0.017 (inactive)
15,CNTN4 (UniProt Q8IWV2),0.021 (inactive)
16,CNNM2 (UniProt Q9H8M5),0.007 (inactive)
17,CSTF2 (UniProt P33240),0.014 (inactive)

# Compound: CNC(=O)c1ccc(Nc2ncc(C(F)(F)F)c(NCc3nccnc3N(C)S(C)(=O)=O)n2)cc1 [defactinib]
# Test: as above
# Summary of the method: as §1
row,Target,log2 fold change
1,CUX1 isoform 3 (UniProt P39880),-0.006 (inactive)
2,"CLUH, A0A494C0R8",-0.184 (inactive)
3,CUX1 isoform 2 (UniProt Q13948),0.085 (inactive)
4,DENND4A isoform 2 (UniProt Q7Z401),0.077 (inactive)
5,DNM2 (UniProt P50570),0.007 (inactive)
6,DAZAP1 (UniProt Q96EP5),-0.039 (inactive)
7,DIAPH1 (UniProt H9KV28),0.012 (inactive)
8,DNAAF5 (UniProt Q86Y56),-0.009 (inactive)
9,DDAH1 (UniProt O94760),0.014 (inactive)
10,CNOT4 isoform 9 (UniProt O95628),-0.085 (inactive)
11,CLPB isoform 2 (UniProt Q9H078),0.086 (inactive)
12,DNAH5 (UniProt Q8TE73),-0.014 (inactive)
13,DPH5 isoform 5 (UniProt Q9H2P9),-0.002 (inactive)
14,DAPK1 isoform 3 (UniProt P53355),-0.109 (inactive)
15,COX7B (UniProt P24311),0.042 (inactive)
16,CIP2A (UniProt Q8TCG1),0.003 (inactive)
17,DNA2 (UniProt P51530),-0.039 (inactive)
18,COG2 (UniProt Q14746),0.05 (inactive)

row,Target,log2 fold change
1,DCP1A (UniProt Q9NPI6),0.033 (inactive)
2,CSNK1E (UniProt P49674),-0.017 (inactive)
3,DMAC2L (UniProt Q99766),0.022 (inactive)
4,DENND1B (UniProt Q6P3S1),0.099 (inactive)
5,COG6 (UniProt Q9Y2V7),-0.028 (inactive)
6,CORO7 (UniProt P57737),0.191 (inactive)
7,DHFR (UniProt P00374),0.039 (inactive)
8,CHMP4A isoform 2 (UniProt Q9BY43),0.007 (inactive)
9,DDX39A (UniProt O00148),0.003 (inactive)
10,DCTN1 isoform 4 (UniProt Q14203),-0.046 (inactive)
11,CMBL (UniProt Q96DG6),-0.051 (inactive)
12,DBF4 (UniProt Q9UBU7),-0.023 (inactive)
13,DHRS11 (UniProt Q6UWP2),0.021 (inactive)
14,DDX54 isoform 2 (UniProt Q8TDD1),-0.05 (inactive)
15,CNTN4 (UniProt Q8IWV2),-0.104 (inactive)
16,CNNM2 (UniProt Q9H8M5),0.065 (inactive)
17,CSTF2 (UniProt P33240),-0.016 (inactive)

# Source: the supplement of paper PMC10849652
